Biological target: XKR5
Experiment: pooled miR-30 sensor sort-seq; sequence = guide strand
Conditions: shRNA

Row | Sequence | sensor-assay potency score (higher = more potent)
1 | TAAGTTATTCTACTATTCCTTT | -0.571
2 | TAATATTGTACCCTAATCCAAA | -1.28
3 | TTGTAGAACAGAACCAGACTCA | 0.203
4 | TAGTGTCTCACATTGAATGGAA | -0.0169
5 | TTAGTTATTACAAGCACACAGG | -0.438
6 | TAGCAGACAATTTTGACTGGAA | 0.477

Biological target: XKRX
Experiment: as above
Conditions: shRNA

Row | Sequence | sensor-assay potency score (higher = more potent)
7 | TAAGTTTCACTATTCTTTCGAT | 0.293
8 | TAAATGGAAAAGTAAATCGGGG | -0.48
9 | TTATCTTTGGCTAGATCTCTGT | -0.472
10 | TTCTCTACCAACCTCACACTAT | -0.943
11 | TAAACTCTGTCCATTGTCGAGG | -0.536
12 | AATACCATTAGCACAACTCTAC | -0.637
13 | TTCAGTAACACTTTCACTCCAA | 0.565
14 | TCTATTAGCATCTTCTTTCGGG | 0.547
15 | TAGCACAACTCTACCCAGGGGA | 0.12
16 | TAGTCTACTACATTATGGGTGA | -0.472
17 | TAGTCATCGTACTTGATCTGGA | 0.135
18 | TAACAGAGAGCTAATCTGCTTG | 0.29

Biological target: YAP1
Experiment: as above
Conditions: shRNA

Row | Sequence | sensor-assay potency score (higher = more potent)
19 | TAAAGTATCTTGCTGGACGTTT | -0.0595
20 | TTTGGTTGATAGTATCACCTGT | 0.841
21 | TGCTGTGACATGAAGCATCTGA | 0.636
22 | TTGAACAAACTAAATGCTGTGA | 0.444
23 | TTGGTTGATAGTATCACCTGTA | 0.588
24 | TGTTGAACAAACTAAATGCTGT | 0.164
25 | TGTTGTTGTCTGATCGATGTGA | 0.751
26 | TTAAGAAGTATCTCTGACCAGA | 0.035
27 | ATCTTTTTCTGTATTAGCCTGA | 0.428
28 | TTAGCCTGAAAACTGCAACTGG | -0.22
29 | TTAAGGAAAGGATCTGAGCTAT | -0.559
30 | TACATTAACAGCAGCAATGGAC | -0.672

Biological target: YARS
Experiment: as above
Conditions: shRNA

Row | Sequence | sensor-assay potency score (higher = more potent)
31 | TTCTCATAGTAACTGACTCGGA | -0.794
32 | TCGTAGGATCACAAACTCGGAC | -0.717
33 | ATCTTCTCTACATACAGGCTGT | -0.695
34 | TTTTGCTGCCTGTTAATCCTGG | -0.733
35 | TTTTAAATACTCTTCATCCAAA | -1.12
36 | TATAGAAGCACACAGAAGCATG | -1.29
37 | TTCTTCACATCCTCCTTCCGAT | -0.429
38 | TACACATCTAGTGTGTACTCTT | -0.195
39 | TCTAGTGTGTACTCTTTGCTGA | 0.0358
40 | TTCTCGAAGACTTTCTTCTTGG | -0.635

Reference: the OligoGym collection
